This is a sample that favours compounds with a hit; in the whole collection about 7.3% have one here.
p53 reactivator: mutant p53 re-activation in reporter cells; H1299 p53-A138V BP100-luciferase reporter, luminescence, 24 h; Potency, µM (top dose mostly 92.2 µM), for the others: at the top dose activity change, positive = activation, actives largely listed as activators; 320,000 tested, 0.063% active; AID 504706; further: % of control where 0% means no effect; nearly all actives have a fitted effect of over 45% in size
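p53-null H1299 cells stably carrying temperature-sensitive p53-A138V and a BP100-luciferase reporter were pinned with compounds (4-point, 1:5 series) and held 24 hrs at 37 deg C. Luminescence was read 10 min after detection reagent.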
Rab9 prom act: Rab9 promoter activation | Huh7 Rab9 promoter-luciferase reporter, luminescence, 24 h | Potency, µM (titrated, usually from 9.22 µM), without a hit: top-dose activation, negative = inhibition, hits mostly activators | 320,000 tested, 2.8% active; further: % of control where 0% means no effect; nearly all actives have a fitted effect of over 60% in size
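Cells were plated at 1500 per well in reduced-serum medium with 10% FBS and left 2 h. Compound in DMSO was then added for 24 h at 37 °C. Reporter signal was read by luminescence after 10 min with luciferase detection reagent.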
NPC1 promoter act: activators of NPC1 promoter | Huh7 NPC1 promoter luciferase reporter, 24 h | Potency, µM (top dose mostly 9.22 µM), inactives show top-dose activation, hits mostly activators | 320,000 tested, 2.4% active | AID 485313; further: % of control where 0% means no effect; nearly all actives have a fitted effect of over 60% in size
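Luminescence read-out of NPC1 promoter-driven luciferase in stably transfected Huh7 cells; compounds delivered in DMSO and left 24 h at 37C, 5% CO2, qHTS titration format.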
FLuc counter: counter-screen for miR-21 project: firefly luciferase inhibitors or activators; Potency, µM (series often up to 57.5 µM), for inactives: top-dose activity change, negative = inhibition, most hits filed as inhibitors; purified FLuc, Km substrates, luminescence inhibition; 360,000 tested, 6.9% active; P08659;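 further: plate controls were vehicle for no effect and reference inhibitor for full effect; nearly all actives have a fitted effect of over 55% in size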
Target sequence (P08659 whole entry, looked up): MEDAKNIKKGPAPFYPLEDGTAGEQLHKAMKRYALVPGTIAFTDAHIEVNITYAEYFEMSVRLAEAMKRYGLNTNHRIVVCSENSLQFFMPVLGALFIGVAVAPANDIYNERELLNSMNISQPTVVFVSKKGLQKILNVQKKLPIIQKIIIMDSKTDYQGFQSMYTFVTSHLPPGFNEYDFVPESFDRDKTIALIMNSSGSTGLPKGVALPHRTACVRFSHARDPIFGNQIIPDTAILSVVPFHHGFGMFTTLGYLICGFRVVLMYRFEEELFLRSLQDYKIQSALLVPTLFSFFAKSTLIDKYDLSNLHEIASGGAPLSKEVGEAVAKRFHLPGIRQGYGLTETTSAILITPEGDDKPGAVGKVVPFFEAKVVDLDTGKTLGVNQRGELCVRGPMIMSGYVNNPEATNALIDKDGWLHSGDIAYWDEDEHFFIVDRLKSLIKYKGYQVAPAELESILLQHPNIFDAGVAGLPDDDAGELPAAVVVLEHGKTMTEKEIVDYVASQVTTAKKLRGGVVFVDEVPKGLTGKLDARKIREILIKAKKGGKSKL
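Purified P. pyralis luciferase, 10 nM final, with Km-level 10 uM D-luciferin and 10 uM ATP in 50 mM Tris acetate pH 7.5, 10 mM Mg acetate, 0.01% Tween-20, 0.05% BSA; 6-point qHTS titration about 60 µM downward; luminescence read.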
SMN2 splice enh: enhancers of SMN2 splice variant expression. HEK293 SMN2-luciferase splicing reporter, luminescence, 30-36 h. AID 1458. Potency, µM (doses to about 46.1 µM), for the others: at the top dose activity change, positive = activation, most hits filed as activators. 210,000 tested, 2.8% active; further: % of control where 0% means no effect; nearly all actives have a fitted effect of over 55% in size
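HEK293 cells carry an SMN2 minigene-luciferase reporter in which exon 7 inclusion puts luciferase in frame. Cells were seeded at 2000 cells/well, attached for 10-12 hours, then exposed to compounds for 30-36 hours at 37C before ONE-Glo luminescence.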
ELG1 genotoxic: genotoxicity induction in ELG1-luciferase HEK293T cells; HEK293T ELG1-luciferase reporter, luminescence, 16 h; Potency, µM (top dose mostly 46 µM), for the others: top-dose activity change, positive = activation, actives largely listed as activators; 330,000 tested, 1.3% active; further: % of control where 0% means no effect; nearly all actives have a fitted effect of over 60% in size
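16 hr compound incubation (37 °C, 5% CO2) of HEK293T cells carrying luciferase-tagged ELG1; luciferase then measured by ONE-Glo luminescence after 30 min at RT.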
* marks the source's active call; other numbers are inactive results; ? = inconclusive; / = not tested or not shown; [ ] = remark or other dose. The call rests on the fitted dose curve; in most records, active means well fitted curve in the direction sought with a large enough effect; inconclusive means small, poorly fitted or top-dose-only effect, or another doubt; inactive means no such curve, though single readings can be large; an effect the other way counts as inactive or inconclusive. Potency means the concentration at half of the fitted maximal effect.

SMILES | p53 reactivator | Rab9 prom act | NPC1 promoter act | FLuc counter | SMN2 splice enh | ELG1 genotoxic
COc1ccc(N2C(=O)c3ccccc3NC23CCCC3)cc1 | 15% | 2.5µM* | 4µM* | ? | 11µM* | ?
C=CCn1c(SCC(=O)c2cc(C)n(CC3CCCO3)c2C)nnc1-c1ccccc1 (stereo unspecified) | -4% | 5% | -6% | ? | -30% | -5%
Fc1ccc(Nc2nc(-c3cccnc3)nc3ccccc23)cc1 | / | / | / | / | -26% | /
O=C(Nc1ccc(Br)cc1)NC1CCCCCCC1 | 24% | 4µM* | 2.2µM* | 6.7µM* | / | ?
COc1cc(/C=C2/C(=O)N(c3ccc(C(=O)O)cc3)N=C2C)cc(OC)c1O | -1% | 0% | -3% | ? | / | 0%
S=C(Nc1ccc(Cl)cc1)c1nc2ccccc2[nH]1 | ? | 1.8µM* | 3.2µM* | 3.8µM* | 14µM* | 10%
COc1ccc(C(=O)NN2C(=O)C3CCC(C)(C2=O)C3(C)C)cc1 (stereo unspecified) | -5% | 1% | 3% | 2% | -10% | 0%
CC(=O)c1cccc(NC(=O)c2cc(-c3ccc(C)cc3)on2)c1 | 8% | ? | ? | ? | ? | 4.6µM*
CCc1ccc(C(=O)Nc2ccc3nn(-c4ccc(C)c(Cl)c4)nc3c2)cc1 | / | / | / | -6% | 15% | /
O=C(Nc1n[nH]c(C2CCCCC2)n1)C1CCCCC1 | / | 15% | 11% | -12% | 0.11µM* | 21µM*
Cc1ccc2nc(NC(=S)NC(=O)c3ccco3)sc2c1 | ? | 3.5µM* | 1.4µM* | 0.48µM* | 11µM* | ?
CN(C)c1cccc(C(=O)OCCCC(=O)c2ccc(F)cc2)c1 | 15% | -2% | -3% | -18% | / | 1%
Cc1cccn2c(=O)c(C(=O)NCc3ccccc3Cl)c(O)nc12 | / | / | / | -3% | -1% | /
CCOC(=O)Cc1csc(NC(=O)c2cccs2)n1 | ? | 20% | 17% | 19µM* | -4% | ?
CN(C)c1ccc(CNC(=O)c2cccc(NC(=O)N3CCSc4ncccc43)c2)cc1 | / | / | / | 0% | / | /
O=C(O)Cc1cccnc1 | / | / | / | / | 0%[9.22 µM] | /
COc1cc(NC(=O)c2cccs2)cc(OC)c1 | ? | ? | 24% | ? | 15% | 10%
Fc1ccc(-c2cn3cc(Cc4ccc(Cl)cc4)sc3n2)cc1 | / | / | / | 3µM* | 3.2µM* | /
Cc1cccc(-n2ncc3c(N4CC(C)CC(C)C4)ncnc32)c1 (stereo unspecified) | ? | 1.6µM* | 2.2µM* | 5.4µM* | ? | 2.6µM*
COc1ccc(N2CCN(C(=O)c3ccc4c(c3)N(Cc3ccc(F)cc3)C(=O)c3ccccc3S4=O)CC2)cc1 (stereo unspecified) | / | / | / | -1% | -7% | /
COc1cccc(-c2cc(C(=O)N3CCN(C(c4ccccc4)c4ccccc4)CC3)no2)c1 | 27% | -4% | -7% | 1% | -10% | -9%
Oc1ccc(/C(Cc2ccc3ccccc3n2)=N\Nc2ccccc2)c(O)c1 | 22% | ? | 1% | ? | / | ?
c1ccc(CCn2nnc3ccccc32)cc1 | 12% | 3.2µM* | 3.2µM* | 11µM* | / | ?
CSc1nnc(NC(=O)c2ccc(C)c(S(=O)(=O)N3CCOCC3)c2)s1 | -4% | 6% | 26% | ? | 11µM* | ?
CCN(CC)CCN(C(=O)c1cc2c(ccc3ccccc32)oc1=O)c1nc2cc3c(cc2s1)OCCO3 | ? | 12% | 11% | -8% | / | 18µM*
SMILES | p53 reactivator | Rab9 prom act | NPC1 promoter act | FLuc counter | SMN2 splice enh | ELG1 genotoxic
CC(=O)c1c(C)[nH]c(C(=O)Nc2ccc(Cl)c(S(=O)(=O)N(C)C)c2)c1C | -1% | 3.2µM* | 3.5µM* | 17µM* | 11µM* | 18µM*
CCN(CC)c1ccc(NC(=O)CCc2c(C)nc3ncnn3c2C)c(C)c1 | / | / | / | -5% | -5% | /
COc1ccc(-n2c(=O)c3ccccc3n(Cc3ccccc3C)c2=O)c(OC)c1 | / | / | / | -6% | -1% | /
Cc1ccc(C(=O)/C=C/c2c[nH]c3ccccc23)cc1 | 25% | 3.5µM* | 4µM* | 5.4µM* | ? | ?
CCNC(=S)SCCOc1ccc(C)cc1 | 12% | -1% | -5% | ? | -4%[1.84 µM] | 1%
COc1ccc(-c2nn(-c3ccccc3)cc2/C=N/NC(=O)c2ccc3c(c2)OCO3)cc1 | 0% | 3% | 1% | ? | 25% | -8%
COc1ccc(/C(N)=N/OC(=O)c2cccc([N+](=O)[O-])c2)cc1 | ? | 13% | 11% | 19µM* | ? | ?
Cc1cccc(CSc2nnc(NC(=O)c3ccco3)s2)c1 | 9% | -1% | -1% | ? | 11% | 0%
CCN(CC)S(=O)(=O)c1cc(NC(=O)C2Cc3ccccc3C(=O)O2)ccc1C (stereo unspecified) | 5% | ? | ? | 17µM* | / | 0%
CCOC(=O)c1ccc(N)cc1 | 10% | 1% | 1% | 3% | 13% | ?
COC(=O)c1ccc(CSc2nc3ccccc3o2)cc1 | ? | 0.89µM* | 1.6µM* | 1.1µM* | 22µM* | ?
COc1ccc(/C=C2\SC(=S)N(NC(=O)c3ccncc3)C2=O)cc1OC | 0% | -3% | -3% | ? | 9% | 1%
COc1ccccc1-c1sc2ccccc2c1-c1ccccc1OC | -3% | 1% | -4% | -1% | / | -1%
NC(=O)N/N=C/c1cn(-c2ccccc2)nc1-c1cccnc1 | 3% | -2% | 1% | 9.5µM* | / | 6%
COc1ccc(N2CCN(c3ncnc4c3cnn4-c3ccc(C)c(Cl)c3)CC2)cc1 | / | / | / | 5% | / | /
Cc1c(C(=O)O)cccc1-c1ccc(/C=C2/NC(=O)N(c3ccccc3)C2=O)o1 | 11% | 1µM* | ? | 9.5µM* | / | 13%
O=c1cnc2ccccc2n1Cc1ccc(Br)cc1 | 11% | 19% | 6% | 27µM* | / | 6%
O=C(Nc1ccc2c(c1)OCCO2)N1CCN(c2ccccc2)CC1 | 10% | 17% | 20% | ? | 4% | 2%
Cc1[nH]c2ccccc2c1C(=O)CSC(=S)N1CCOCC1 | 6% | ? | 21% | 21µM* | / | 10%
CS(=O)(=O)c1ccc2nc(NC(=O)c3ccccc3)sc2c1 | / | 0.5µM* | 0.63µM* | 2.1µM* | / | ?
NC1=NC(=Nc2ccc(Br)cc2)c2ccccc21 | ? | -11% | -5% | 8.5µM* | -3% | ?
CC1CCN(CCc2nc3cc(NC(=O)COc4ccccc4)ccc3n2C)CC1 | 9% | 2% | 12% | 2% | / | 0%
